Inconclusive results are not listed. Unmarked numbers belong to inactive results. Active and inactive are the calls of the source. The call rests on the fitted dose curve; in most records, active means well fitted curve in the direction sought with a large enough effect; inconclusive means small, poorly fitted or top-dose-only effect, or another doubt; inactive means no such curve, though single readings can be large; an effect the other way counts as inactive or inconclusive.
Target: Aldehyde dehydrogenase, mitochondrial (Homo sapiens) (UniProt P05091)
Assay: qHTS for Inhibitors of the Aldehyde Dehydrogenase Family (ALDH2) Primary screen (AID 2061308);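 further: plate controls were vehicle for no effect and reference inhibitor for full effect; nearly all actives have a fitted effect of over 55% in size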
Settings: ALDH2 enzyme inhibition qHTS, 1536-well; series mostly up to 56 µM; activity change, negative = inhibition: at the top concentration

| Structure (SMILES) | activity change, negative = inhibition | Potency |
| --- | --- | --- |
| NC(=O)C1CCN(c2nccc(-c3ccc(Br)cc3)n2)CC1 | 8.18% |  |
| CN(C)c1cccc(-c2cc(N3CCC(C(N)=O)CC3)ncn2)c1 | -1.56% |  |
| COc1ccc(CNc2ccc(-c3nc4ccccc4[nH]3)cc2)cc1OC | -3.66% |  |
| CC(=O)NC(c1cccs1)c1cc(F)c2cccnc2c1O (stereo not drawn) | -5.69% |  |
| COc1ccc(C2Nc3ccccc3C(=O)N2Cc2ccccc2)cc1COc1cccc(C)c1 (stereo not drawn) | 15.1% |  |
| Cc1cnc(N2CCC(C(N)=O)CC2)nc1-c1cccc(N(C)C)c1 | -20.3% |  |
| Cc1ccc(S(=O)(=O)Nc2ccccc2C(=O)Nc2nccs2)cc1 | 10.8% |  |
| CCCn1c(C)nc2c(NC(C)CN(C)C)nc(C)nc21 (stereo not drawn) | -5.84% |  |
| O=C(O)c1ccc(S(=O)(=O)N[C@H](Cc2ccc([N+](=O)[O-])cc2)C(=O)O)cc1 | -0.872% |  |
| Cc1nc(CCNc2ncnc3ccc(-c4ccc5c(c4)OCO5)cc23)cs1 | 4.46% |  |
| COc1ccc(NC(=O)c2cnn3c(C)cc(C)nc23)cc1F | 4.14% |  |
| COc1ccc(CNc2nc(-c3ccccc3C(F)(F)F)nc3ccccc23)cc1 | -15.2% |  |
| Cc1ccnc(NC(=S)NCCN(C)c2cccc(C(F)(F)F)c2)c1 | -7.58% |  |
| COCCNc1nc(C)nc2c1nc(-c1ccccc1)n2CC1CCN(C)CC1 | 3.2% |  |
| O=S(=O)(c1ccc2ccccc2c1)N1CCN(S(=O)(=O)c2c(F)cccc2F)CC1 |  | inactive |
| c1coc(CNc2nc(-c3cccs3)nc3ccccc23)c1 | -7.94% |  |
| O=C(OCC#CCSc1nnc(-c2cccc3ccccc23)o1)c1ccc2ccccc2c1 | 6.43% |  |
| Cc1cc(C)cc(Cn2ncc3c4sc(C)cc4n(C)c3c2=O)c1 | -8.36% |  |
| O=C(Cc1ccccc1)Nc1ccc(S(=O)(=O)Nc2nccs2)cc1 | 7.9% |  |
| Cc1cc(C)nc(NC(=S)N2CCN(c3ccccc3C#N)CC2)c1 | -8.67% |  |

| Structure (SMILES) | activity change, negative = inhibition | Potency |
| --- | --- | --- |
| N#Cc1ccc(Nc2ncc(-c3cccc4ccccc34)o2)cc1 | 9.13% |  |
| C=CCNc1oc(-c2ccc(Cl)cc2)nc1C#N | 3.74% |  |
| O=C(Cn1cc(CNCc2ccccc2)nn1)Nc1cc(C(F)(F)F)ccc1Cl | 8.31% |  |
| NC(=O)C1CCN(c2nc(-c3ccccc3F)cs2)CC1 | 1.02% |  |
| C[C@H]1CC[C@@]2(OC1)O[C@H]1CC3[C@@H]4CC[C@@H]5C[C@@H](O[C@@H]6O[C@H](CO)[C@@H](O[C@@H]7O[C@H](CO[C@@H]8OC[C@@H](O)[C@H](O)[C@H]8O)[C@@H](O[C@@H]8O[C@H](CO)[C@H](O)[C@H](O)[C@H]8O)[C@H](O)[C@H]7O)[C@H](O)[C@H]6O)CC[C@]5(C)C4CC[C@]3(C)[C@H]1[C@@H]2C (stereo partly drawn) | -0.532% [at 16.9 µM] |  |
| Fc1cc(Nc2nc(-c3ccncc3)nc3ccccc23)ccc1-n1cncn1 |  | inactive |
| Cn1nnnc1Sc1ncnc2scc(-c3ccc[nH]3)c12 | 11.5% |  |
| CCC1(CC)CCN(C(=O)CC(c2ccc3c(c2)OCO3)c2c(O)cc(OC)cc2OC)C1 (stereo not drawn) | 1.63% |  |
| O=c1[nH]c2ccc(S(=O)(=O)N3CCN(S(=O)(=O)c4c(F)cccc4F)CC3)cc2[nH]c1=O | 11.6% |  |
| CCC(CC)C(=O)NCCc1nc2ccccc2n1CCOc1ccc(C)cc1 | 0.438% |  |
| COC(=O)c1cc(F)c(S(=O)(=O)N2CCN(S(=O)(=O)c3ccc4c(c3)OCCO4)CC2)cc1F | 8.78% |  |
| NNC(=O)C(C(=O)OCc1ccccc1)c1ccccc1 (stereo not drawn) | -9.75% |  |
| Cc1cccc(C)c1-n1c(SCC(=O)Nc2ccc(F)cc2)nnc1-c1cccc([S+](=O)([O-])N2CCCC2)c1 | 4.73% |  |
| Cc1cc2[nH]c3c(=O)n(Cc4ccccc4F)ncc3c2s1 | 7.57% |  |
| Cc1cccc(S(=O)(=O)N2CCN(S(=O)(=O)c3ccc4c(c3)OCCO4)CC2)c1 | 8.09% |  |
| O=C(O)c1ccc(-c2noc(-c3cccc(C(F)(F)F)c3)n2)cc1 | 4.41% |  |
| CC(=O)Nc1sc2c(c1-c1ccc3nc[nH]c3c1)CCNC2 | -6.78% |  |
| O=S(=O)(NCc1ccccc1F)c1ccc(O)c2ncccc12 | -12.3% |  |
| O=C(c1ccc(F)c(F)c1Nc1ccc(I)cc1F)N1CC(O)(C2CCCCN2)C1 (stereo not drawn) | 3.68% |  |

Target: Retinaldehyde dehydrogenase 3 (Homo sapiens) (UniProt P47895)
Assay: qHTS for Inhibitors of the Aldehyde Dehydrogenase Family (ALDH1A3) Primary screen (AID 2061315);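 further: plate controls were DMSO vehicle for no effect and reference inhibitor for full effect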
Settings: ALDH inhibition qHTS; series mostly up to 56 µM; activity change, negative = inhibition: at the top concentration

| Structure (SMILES) | activity change, negative = inhibition | Potency |
| --- | --- | --- |
| NC(=O)C1CCN(c2nccc(-c3ccc(Br)cc3)n2)CC1 | -9.01% |  |
| CN(C)c1cccc(-c2cc(N3CCC(C(N)=O)CC3)ncn2)c1 | -6.8% |  |
| COc1ccc(CNc2ccc(-c3nc4ccccc4[nH]3)cc2)cc1OC | -19.2% |  |
| CC(=O)NC(c1cccs1)c1cc(F)c2cccnc2c1O (stereo not drawn) | -15.1% |  |
| COc1ccc(C2Nc3ccccc3C(=O)N2Cc2ccccc2)cc1COc1cccc(C)c1 (stereo not drawn) | 5.21% |  |
| Cc1cnc(N2CCC(C(N)=O)CC2)nc1-c1cccc(N(C)C)c1 | 0.873% |  |
| Cc1ccc(S(=O)(=O)Nc2ccccc2C(=O)Nc2nccs2)cc1 | 20.6% |  |
| CCCn1c(C)nc2c(NC(C)CN(C)C)nc(C)nc21 (stereo not drawn) | 3.53% |  |
| O=C(O)c1ccc(S(=O)(=O)N[C@H](Cc2ccc([N+](=O)[O-])cc2)C(=O)O)cc1 | 0.566% |  |
| Cc1nc(CCNc2ncnc3ccc(-c4ccc5c(c4)OCO5)cc23)cs1 | -0.589% |  |
| COc1ccc(NC(=O)c2cnn3c(C)cc(C)nc23)cc1F | -15.6% |  |
| COc1ccc(CNc2nc(-c3ccccc3C(F)(F)F)nc3ccccc23)cc1 | -13.5% |  |
| Cc1ccnc(NC(=S)NCCN(C)c2cccc(C(F)(F)F)c2)c1 | 25.4% |  |
| COCCNc1nc(C)nc2c1nc(-c1ccccc1)n2CC1CCN(C)CC1 | 6.04% |  |
| O=S(=O)(c1ccc2ccccc2c1)N1CCN(S(=O)(=O)c2c(F)cccc2F)CC1 |  | inactive |
| c1coc(CNc2nc(-c3cccs3)nc3ccccc23)c1 | -4.01% |  |
| O=C(OCC#CCSc1nnc(-c2cccc3ccccc23)o1)c1ccc2ccccc2c1 | 10.2% |  |
| Cc1cc(C)cc(Cn2ncc3c4sc(C)cc4n(C)c3c2=O)c1 | 7.7% |  |
| O=C(Cc1ccccc1)Nc1ccc(S(=O)(=O)Nc2nccs2)cc1 | 4.49% |  |
| Cc1cc(C)nc(NC(=S)N2CCN(c3ccccc3C#N)CC2)c1 | 11.1% |  |

| Structure (SMILES) | activity change, negative = inhibition | Potency |
| --- | --- | --- |
| N#Cc1ccc(Nc2ncc(-c3cccc4ccccc34)o2)cc1 | 0.747% |  |
| C=CCNc1oc(-c2ccc(Cl)cc2)nc1C#N | 7.04% |  |
| O=C(Cn1cc(CNCc2ccccc2)nn1)Nc1cc(C(F)(F)F)ccc1Cl | 5.97% |  |
| NC(=O)C1CCN(c2nc(-c3ccccc3F)cs2)CC1 | 3.26% |  |
| C[C@H]1CC[C@@]2(OC1)O[C@H]1CC3[C@@H]4CC[C@@H]5C[C@@H](O[C@@H]6O[C@H](CO)[C@@H](O[C@@H]7O[C@H](CO[C@@H]8OC[C@@H](O)[C@H](O)[C@H]8O)[C@@H](O[C@@H]8O[C@H](CO)[C@H](O)[C@H](O)[C@H]8O)[C@H](O)[C@H]7O)[C@H](O)[C@H]6O)CC[C@]5(C)C4CC[C@]3(C)[C@H]1[C@@H]2C (stereo partly drawn) | 9.52% [at 16.9 µM] |  |
| Fc1cc(Nc2nc(-c3ccncc3)nc3ccccc23)ccc1-n1cncn1 |  | inactive |
| Cn1nnnc1Sc1ncnc2scc(-c3ccc[nH]3)c12 | 13.7% |  |
| CCC1(CC)CCN(C(=O)CC(c2ccc3c(c2)OCO3)c2c(O)cc(OC)cc2OC)C1 (stereo not drawn) | -10.1% |  |
| O=c1[nH]c2ccc(S(=O)(=O)N3CCN(S(=O)(=O)c4c(F)cccc4F)CC3)cc2[nH]c1=O | 10.8% |  |
| CCC(CC)C(=O)NCCc1nc2ccccc2n1CCOc1ccc(C)cc1 | 5.25% |  |
| COC(=O)c1cc(F)c(S(=O)(=O)N2CCN(S(=O)(=O)c3ccc4c(c3)OCCO4)CC2)cc1F | -2.32% |  |
| NNC(=O)C(C(=O)OCc1ccccc1)c1ccccc1 (stereo not drawn) | 16.8% |  |
| Cc1cccc(C)c1-n1c(SCC(=O)Nc2ccc(F)cc2)nnc1-c1cccc([S+](=O)([O-])N2CCCC2)c1 | 17.4% |  |
| Cc1cc2[nH]c3c(=O)n(Cc4ccccc4F)ncc3c2s1 | 1.53% |  |
| Cc1cccc(S(=O)(=O)N2CCN(S(=O)(=O)c3ccc4c(c3)OCCO4)CC2)c1 | -3.74% |  |
| O=C(O)c1ccc(-c2noc(-c3cccc(C(F)(F)F)c3)n2)cc1 | 1.44% |  |
| CC(=O)Nc1sc2c(c1-c1ccc3nc[nH]c3c1)CCNC2 | -19.1% |  |
| O=S(=O)(NCc1ccccc1F)c1ccc(O)c2ncccc12 | -24.4% |  |
| O=C(c1ccc(F)c(F)c1Nc1ccc(I)cc1F)N1CC(O)(C2CCCCN2)C1 (stereo not drawn) | 4.79% |  |

— PubChem BioAssay (NCATS)
